Measured values published in PubChem BioAssay AID492952 (Southern Research Specialized Biocontainment Screening …, 2010).
Among all 2,300 compounds or so, about 1,500 (65%) were called active. So high a share suggests a set chosen from earlier hits. The list shows a part of the results. Results with a measured potency or affinity are listed apart. Values without a mark were called inactive. How the calls were made is not given here.

Test: replicating M. tuberculosis growth inhibition, dose response, non-replicating M. tuberculosis project, H37Rv (AID 492952);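 further: Mycobacterium tuberculosis grown in culture; growth inhibition read after a week of incubation; 0% = bacteria alone untreated and 100% = bacteria with high antibiotic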
Details: series mostly up to 50 µM; inhibition: at the top concentration

Row | Compound | inhibition [%]
1 | N#CC1=C(N)Oc2c(ccc3cccnc23)C1c1ccccc1 (centres undefined) | 1.24
2 | O=C(NCCc1cccc(Cl)c1)c1cc2ccccc2oc1=O | -3.15
3 | COCCCC1CCN(Cc2nc(-c3ccccc3)no2)CC1 | -5.23
4 | CC(C)(C)OC(=O)NCCC(=O)Oc1ccc2ccc(=O)oc2c1 | -10.2
5 | O=C(NC(=S)Nc1ccc(F)cc1)C1CCCCC1 | 8.98
6 | O=C(N/N=C/c1cccc([N+](=O)[O-])c1O)c1cccs1 | 10.5
7 | O=C(O)c1ccccc1C(=O)NNc1ccc(Cl)cc1 | 9.18
8 | O=C(O)c1ccccc1-c1ccccc1C(=O)Nc1nc2ccccc2s1 | 14
9 | O=C(NCCN1C(=O)S/C(=C\c2ccccc2F)C1=O)C1CCN(S(=O)(=O)c2cccs2)CC1 | 4.18
10 | O=S(=O)(Nc1ccc(O)c2ccccc12)c1ccc(F)cc1 | -0.46
11 | O=c1cc(-c2ccccc2Cl)oc2c([N+](=O)[O-])c(O)cc(O)c12 | -1.85
12 | CCC1CCC(c2nnc(-c3ccc([N+](=O)[O-])cc3)o2)CC1 (centres undefined) | 10.4
13 | Cc1ccc(-c2nnc(Cc3ccc([N+](=O)[O-])cc3)o2)cc1 | -1.75
14 | Cc1nc(Cl)nc(N(C)c2ccccc2)c1[N+](=O)[O-] | 4.31
15 | COc1ccc(Cc2nnc(SCc3ccc([N+](=O)[O-])cc3)o2)cc1 | 4.06
16 | O=C1CCCCC1Sc1nnc(-c2ccc3c(c2)OCO3)o1 (centres undefined) | -1.32
17 | C(=C\c1ccccc1)/CSc1nc2ncccc2[nH]1 | 6.43
18 | O=C(CCSc1ccccc1)N1CCCC1 | 3.77
19 | CCS(=O)(=O)c1ncc(Cl)c(C(=O)Nc2ccc(S(=O)(=O)N3CCC(C)CC3)cc2)n1 | -3.77
20 | CCCC(O)(CCC)C(=O)NNc1ccc(C)cc1 | 10.7
21 | COc1ccc(CNC(=O)COC(=O)C2CC3C=CC2C3)cc1 (centres undefined) | 4.96
22 | CCCCNC(=O)Cc1ccc(C)cc1 | -4.22
23 | CC(C)CSc1nnc2c3ccccc3n(C)c2n1 | 1.04
24 | O=C(c1cc2ccccc2o1)c1nc2c(n1O)CCCCC2 | 5.04
25 | O=C(Nc1ccccc1)c1ccc(Br)o1 | 12.3

Row | Compound | inhibition [%]
26 | CCCOC(=O)c1ccc(NC(=O)C2C3C=CC(O3)C2C(=O)O)cc1 (centres undefined) | 3.84
27 | CCCOC(=O)c1ccc(NC(=O)Cc2cccs2)cc1 | 14
28 | CCCCOC(=O)c1ccc(NC(=O)C2CCCO2)cc1 (centres undefined) | 20.4
29 | CC1CCN(S(=O)(=O)c2cccc(C(=O)Oc3ccc([N+](=O)[O-])cc3)c2)CC1 | -2.52
30 | C=CCN(CC=C)C(=O)Cc1ccc(F)cc1 | -3.08
31 | O=C(CCNc1cccc(F)c1)c1cccc([N+](=O)[O-])c1 | -0.17
32 | Nc1ccccc1C(=O)NNC1=C(C(=O)C(F)(F)F)CCC1 | -1.02
33 | COc1ccc(C)c2sc(NC(=O)CCS(=O)(=O)c3ccccc3)nc12 | 4.31
34 | O=C(NC1CCCC1)c1cc(-c2cccs2)on1 | 1.34
35 | Cc1ccc(-c2nnc(-c3cccs3)o2)cc1 | 0.17
36 | CN1C(=O)CC(N2CCC(c3nc4ccccc4s3)CC2)C1=O (centres undefined) | -6.77
37 | COc1ccc(OCCOC(=O)CCS(=O)(=O)c2ccc(C)cc2)cc1 | 0.82
38 | CSc1ccc(COC(=O)CCS(=O)(=O)c2ccc(C)cc2)cc1 | 6.07
39 | O=C(COc1ccc(F)cc1)Nc1ccc2c(c1)OCCO2 | 25.3
40 | O=C(CCS(=O)(=O)c1ccc(Cl)cc1)Oc1ccc2c(c1)OCO2 | 2.49
41 | Cc1ccc(NC(=O)CC2SC3=NCCCN3C2=O)c(C)c1 (centres undefined) | 4.67
42 | CC(C)c1ccc(C2=C(O)c3ccccc3C(=O)C2=O)cc1 | -2.49
43 | Cc1ccc(C(=O)CCC2CCCC2=O)cc1 (centres undefined) | -3.32
44 | CC1CCCN(CCSc2ccc(Cl)cc2)C1 (centres undefined) | 12.8
45 | CC(CN1CCOCC1)OC(=O)c1ccc2c(c1)OCCO2 (centres undefined) | 0.51
46 | NCCCN1CCOCC1 | -1.85
47 | CCOC(=O)Nc1ccc2c(c1)N(C(=O)CCN1CCOCC1)c1ccccc1S2=O (centres undefined) | 2.63
48 | Clc1ccc(SCCCCN2CCNCC2)cc1 | 4.18
49 | CCOC(=O)C1CCN(CCCSc2ccc(Cl)cc2)CC1 | -0.24
50 | O=Cc1ccc(-c2ccc(Cl)cc2Cl)[nH]1 | 22.4

Row | Compound | inhibition [%]
51 | Fc1ccc(COc2ccc(-c3nnco3)cc2)cc1 | 0.98
52 | O=C(CCCSc1nc2ccccc2s1)NCc1ccco1 | -2.55
53 | COC(=O)CCSCc1cn2cc(Cl)ccc2n1 | -0.87
54 | Cc1cc2n(n1)SC(Nc1ccccc1)N2 (centres undefined) | 3.35
55 | CC(C)n1c(=S)[nH]c2ccccc2c1=O | 3.34
56 | CC(C)(C)NCc1cc(Br)ccc1OC1CCCC1 | 4.3
57 | COc1ccc(-n2c3c(cc(C(=O)NNc4ccccc4)c2=O)C(=O)CC(C)(C)C3)cc1 | -1.68
58 | Clc1ccccc1OCc1nnc(-c2ccccc2)o1 | 4.87
59 | c1ccc(Cc2nnc(-c3ccccc3)o2)cc1 | 2.02
60 | O=C1NC(=S)S/C1=C\c1ccc(SCc2ccco2)o1 | -0.39
61 | CN(CC(=O)Nc1ccc(Cl)cc1)C1CCCCC1 | -1.09
62 | COc1ccc(OCCCC(=O)Nc2ccc(N3CCOCC3)cc2)cc1 | -1.48
63 | Cc1ccc(C(=O)C=CNNC(=O)c2ccccc2)cc1 | 10.6
64 | O=C(C1CCN(C2CC(=O)N(Cc3ccccc3)C2=O)CC1)N1CCCCCC1 (centres undefined) | -5.07
65 | CC(C)CN(Cc1c(O)ccc2ccccc12)CC(C)C | 5.53
66 | O=C(NCCSc1ccccc1)c1ccc(Br)cc1 | -3.27
67 | COc1ccccc1CCNC(=O)c1ccc(C)o1 | 3.56
68 | COc1ccc(C(=O)C=CNNC(=O)c2ccc(Cl)cc2)cc1 | 1.86
69 | CCOc1ccc(NC(=O)CCNC(=O)c2ccc(Br)cc2)cc1 | 11.1
70 | O=C(Oc1cccc2cccnc12)c1cccc(-n2cnnn2)c1 | -0.76
71 | Cc1cccc(C2=N/C(=C\c3cccnc3)C(=O)O2)c1 | 0.69
72 | Cc1ccc(C2=N/C(=C\c3cccnc3)C(=O)O2)cc1 | -1.93
73 | CN(CCOCCOc1ccc(F)cc1)Cc1ccccc1 | -0.16
74 | CN(CCCCOc1ccc(F)cc1)Cc1ccccc1 | -6.23
75 | O=C1CC(N2CCN(c3ccccc3)CC2)C(=O)N1CCc1ccccc1 (centres undefined) | 3.41

Row | Compound | inhibition [%]
76 | O=C(COc1ccccc1)NC1CCCCC1 | 4.93
77 | CC(NC(=O)COc1ccccc1F)C1CC2CCC1C2 (centres undefined) | 10.3
78 | O=C(NCCC1=CCCCC1)c1coc(=O)c(Br)c1 | -8.02
79 | COc1cc(/C=N/Nc2cccc3cccnc23)cc(OC)c1O | 0.63
80 | COc1ccc(OCC(=O)Nc2ccc(N3CCN(C(=O)c4ccco4)CC3)cc2)cc1 | 2.2
81 | COc1ccc(N2CCN(CC(=O)NC(=O)NC(C)(C)C)CC2)cc1 | -7.18
82 | CN(C)Cc1ccccc1Sc1ccc(Br)cc1 | 4.09
83 | CC1CCCN(CCCOc2ccc([N+](=O)[O-])cc2)C1 (centres undefined) | -7.03
84 | O=C1c2ccccc2C(=O)N1CCOc1ccc(F)cc1 | -6.11
85 | COc1ccc(N=Cc2nc(-c3ccccc3)oc2OC(C)=O)cc1 | 9.7
86 | COc1ccccc1N=Cc1nc(-c2ccccc2)oc1OC(C)=O | 9.47
87 | CC1(C)CC(=O)C2=C(C1)OC(N)=C([N+](=O)[O-])C2c1ccc(C#N)s1 (centres undefined) | 25.2
88 | C/C(=N\NC(=O)COc1cccc(C)c1)c1ccc2ccccc2c1O | 5.19
89 | Cc1ccc(N2C(=O)CC(Sc3nccc(C)n3)C2=O)cc1 (centres undefined) | 3.55
90 | O=C(CCC1CCCC1)NCc1ccccn1 | -3.52
91 | CCOC(=O)N1CCC(NC(=O)C2CCN(c3nc(-c4ccc(OC)cc4)no3)CC2)CC1 | -1.07
92 | COc1cccc(CC2(CO)CCCN(Cc3sc(N4CCCC4)nc3Cl)C2)c1 (centres undefined) | 0.34
93 | COc1cccc(C(=O)C2CCCN(CC3=Cc4cc(OC)ccc4OC3)C2)c1 (centres undefined) | 9.31
94 | CN1C(=O)CC(Sc2ccccc2C(=O)O)C1=O (centres undefined) | -2.37
95 | CC(C)=CC1C(C(=O)Nc2ccc(Br)cn2)C1(C)C (centres undefined) | 8.89
96 | C/C(=C\C(=O)c1ccc(Br)cc1)NNC(=O)c1ccccc1 | 20.2
97 | Cn1[nH]c(-c2ccccc2)c(/C=N/O)c1=O | 3.15
98 | CCOc1ccc(NCC(=O)c2ccc(C)cc2)cc1 | 11.1
99 | CCOc1ccc(NC(=O)Cn2sc3nc(C)cc(C)c3c2=O)cc1 | -4.28
100 | COc1ccc(C(O)CNc2ccc(C)cc2)cc1 (centres undefined) | -0.87

Row | Compound | inhibition [%]
101 | O=C1CCC(=O)N1CNc1ccc(Oc2ccccc2)cc1 | -6.19
102 | CCOC(=O)CCSc1n[nH]c(=S)s1 | 0.83
103 | CC(=O)N1CCN(C(=O)CC2OC(=O)c3ccccc32)CC1 (centres undefined) | -6.89
104 | CCn1ccc(C(=O)Nc2cccc(Cl)c2)n1 | -3.96
105 | O=C(COC(=O)CC1CCCC1)Nc1ccc(Cl)cn1 | 0.61
106 | O=C(COc1ccc(Br)cc1)N/N=C1/SCC(=O)N1Cc1ccco1 | 0.21
107 | O=C(COc1ccccc1)Nc1ccc(Cl)cn1 | 4
108 | O=C(O)c1ccc(NCc2ccc(Br)cc2)cc1 | 1.94
109 | COc1ccc(CC(=O)OCC(=O)Nc2ccc(Br)cc2)cc1 | -4.73
110 | COc1ccccc1C(=O)OCC(=O)Nc1ccc(Cl)cn1 | 6.92
111 | O=C(CCC1CCCC1)Nc1ccc(Br)cn1 | -6.11
112 | Cc1ccc(OCC(=O)Nc2ccc([N+](=O)[O-])cc2)cc1 | 4.13
113 | O=C(OCC#CCSc1nnc(-c2ccncc2)o1)c1cccs1 | 8.48
114 | OC(C#CCN1CCOCC1)c1cccs1 (centres undefined) | 17.4
115 | O=C(NCc1cccs1)c1ccc([N+](=O)[O-])cc1 | 17.9
116 | Nc1ccc(C(=O)N/N=C\C=C\c2ccc([N+](=O)[O-])cc2)cc1 | -1.89
117 | CCOC(=O)c1csc(NC(=O)COc2ccc(Cl)cc2Cl)n1 | 2.42
118 | O=C(N/N=C/c1cc(Br)ccc1O)c1ccccc1Cl | -1.46
119 | O=C(NCc1ccc(Cl)cc1)c1n[nH]c([N+](=O)[O-])c1Cl | -6.89
120 | O=C1NC(Cc2c[nH]c3ccccc23)C(=O)N1CCOc1ccccc1 (centres undefined) | -4.22
121 | COC(=O)COc1ccc(S(=O)(=O)NCc2ccc3c(c2)OCO3)cc1 | 14
122 | Cc1cc(Cl)ccc1N(CC(=O)NCc1ccccc1)S(C)(=O)=O | 2.63
123 | Fc1ccc(-c2nnc(CSc3nnc(-c4cccs4)o3)o2)cc1 | 8.56
124 | c1ccc(-c2nnc(SCc3cn4ccsc4n3)o2)cc1 | 0.98
